Shiga inhibitor – inhibitors of Shiga toxin in Vero cells | Vero cells, Shiga toxin protein synthesis inhibition reporter | inhibition, % at 38.7 µM | 290,000 tested, 9.2% active; in the data active means inhibition mostly above about 28%, no sharp cut-off; inactive means mostly below about 43%
SARS PLpro yeast – blocks SARS-CoV papain-like protease in a yeast assay; S. cerevisiae expressing SARS-CoV PLpro, growth rescue; Potency, µM (series often up to 32.9 µM), actives largely listed as activators; AID 485353; 330,000 tested, 0.19% active; calls by dose curve; further: nearly all actives have a fitted effect of over 55% in size
Cycloheximide cs – counter-screen hit for Shiga toxin inhibitors, cycloheximide. cell reporter, cycloheximide protein synthesis inhibition counterscreen. max response, %. 300,000 tested, 12% active. AID 2314; in the data active means max response mostly above about 13%, no sharp cut-off; inactive means mostly below about 14%; further: read at 38.3 µM for the half of the compounds with a filed dose
Pf growth 96h – P. falciparum growth inhibition at 96 hour, primary screen for plastid delayed-death inhibitors; P. falciparum luciferase reporter growth, 96 h; Potency, µM (series often up to 28.7 µM), most hits filed as inhibitors; 320,000 tested, 6.9% active; AID 504834
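Compounds incubated with erythrocytes infected by luciferase-expressing P. falciparum (2% hematocrit, 0.05% parasitemia final) for 96 hours, 37 C in 5% CO2. Growth inhibition scored as decreased luciferase luminescence.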
Pf growth 48h – P. falciparum growth inhibition at 48 hours (one generation); P. falciparum luciferase growth in erythrocytes, 48 h; Potency, µM (highest dose often 28.7 µM), actives largely listed as inhibitors; 310,000 tested, 5.9% active
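Cell-based growth assay: transgenic P. falciparum expressing firefly luciferase, cultured in red cells within RPMI 1640 containing 0.5% w/v Albumax, 24 mM bicarbonate and gentamycin. A drop in luciferase activity indicates inhibition.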
AMA1-RON2 inh – disrupts binding of P. falciparum AMA1 to RON2. AlphaScreen AMA1-biotinylated RON2 peptide binding. Potency, µM (highest dose often 58.2 µM), actives largely listed as inhibitors. 360,000 tested, 0.2% active. AID 720542; further: nearly all actives have a fitted effect of over 45% in size
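AMA1 (3D7) with his tag at 25 nM final met compounds first, then biotinylated RON2 peptide at 25 nM; detection used donor plus acceptor beads, 10 µg/mL apiece, read by AlphaScreen after 30 min at room temperature.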
Hits are given with their value; 0 = inactive; ? = inconclusive; - = no result shown; [ ] = dose if it differs, or a comment. Only some compounds are listed: those with a hit (about 19% of all), similar ones and a draw of the others. Unless noted, the call rests on the fitted dose curve; in most records, active means well fitted curve in the direction sought with a large enough effect; inconclusive means small, poorly fitted or top-dose-only effect, or another doubt; inactive means no such curve, though single readings can be large; an effect the other way counts as inactive or inconclusive.

SMILES	Shiga inhibitor	SARS PLpro yeast	Cycloheximide cs	Pf growth 96h	Pf growth 48h	AMA1-RON2 inh
O=C1c2cccc3cccc(c23)C(=O)N1CCN1CCN(C(=S)Nc2ccccc2)CC1	0	0	0	15µM	0	0
Cc1cccc(C(=O)NC2C(=O)NNC2c2ccc(Cl)cc2)c1 (stereo not drawn)	0	0	0	?	0	0
COc1ccc(OC)c(NC(=O)CSc2nnc(Cc3cccn3C)n2CCc2ccccc2)c1	0	0	0	12µM	5.2µM	0
CCN1CCN(c2ccc(S(=O)(=O)N3CCOCC3)cc2NC(=O)C(C)Oc2ccc(Cl)cc2)CC1 (stereo not drawn)	-	0	-	?	12µM	0
CC(=O)NC12CC3CC(C1)CC(C(=O)OCC(=O)Nc1c(F)cccc1F)(C3)C2	-	0	-	6.57µM	?	0
COc1cc(-c2c(NC(=O)c3ccco3)oc3ccccc3c2=O)cc(OC)c1OC	0	0	0	0	?	0
Cc1ccccc1N1CCN(S(=O)(=O)CC23CCC(CC2NC(=O)C(N)CCS(C)(=O)=O)C3(C)C)CC1 (stereo not drawn)	0	-	0	-	-	-
Cc1ccc(C2C3=C(CC(C)(C)CC3=O)NC3=C2C(=O)c2ccccc23)cc1 (stereo not drawn)	0	0	0	1.9µM	5.2µM	?
Cc1ccc(NC(=O)c2cc(C(=O)c3cc(Cl)ccc3O)cn(-c3ccc(C)cc3)c2=O)cc1	0	?	0	0.185µM	0.329µM	0
CC(C)(C)OC(=O)N1CCN(C(=O)c2[nH]cnc2C(=O)Nc2ccccc2F)CC1	-	-	-	-	-	0
O[C@@H]1CO[C@H]2C1OC[C@@H]2O (stereo partly drawn)	0	-	0	-	-	-
Oc1cccc2ccc(/C=C/c3cccs3)nc12	68	0	36	0	-	0
CN(CC(=O)N1CCc2ccccc21)S(=O)(=O)c1ccc(Cl)cc1	0	0	0	0	0	0
COc1cccc(OC)c1C(=O)Nc1sc2c(c1C(N)=O)CCN(Cc1ccccc1)C2	0	0	0	?	?	0
CCOC(=O)c1ccc(NC(=O)C2CCCN(c3cnccn3)C2)cc1 (stereo not drawn)	34.0	0	28.9	0	0	0
Cc1cc(NC(=O)CCc2ccc(S(=O)(=O)N3CCOCC3)cc2)n(-c2ccccc2)n1	0	0	0	?	13µM	0
CCn1c(SCC(=O)c2cc(C)n(CC3CCCO3)c2C)nc2ccccc21 (stereo not drawn)	0	0	37	0	?	0
Cc1cc(C)n(CCNC(=O)CC2C(=O)NCCN2CC2CCCCC2)n1 (stereo not drawn)	0	0	0	0	0	0
Cc1cccc(NC(=O)CSc2nnc3ccc(-c4ccccn4)nn23)c1	-	0	-	?	0	0
CCCCOc1ccc(C(=O)OCC(=O)N2CCCCCC2)cc1	-	0	-	-	-	0
COc1cc(/C=N/Nc2ccccc2[N+](=O)[O-])cc(OC)c1O	87.9	0	26.2	0	0	0
CC(C)(C)c1cc(-n2ccnc2)n2ncc(-c3ccc(Cl)cc3)c2n1	59.4	0	39.6	0	0	0
OC[C@H](S)CS	-	-	-	0.6µM	1.5µM	-
O=S1(=O)C=C(Oc2ccc(F)cc2)c2ccccc21	26.7	0	10.9	0	0	0
COc1cc(C(=O)Nc2nc(-c3ccc(Cl)cc3)c(C)s2)ccc1OCC(=O)Nc1ccc(F)cc1	0	0	0	4.1µM	?	0
SMILES	Shiga inhibitor	SARS PLpro yeast	Cycloheximide cs	Pf growth 96h	Pf growth 48h	AMA1-RON2 inh
COc1ccc(CNCc2cccc(C)c2)cc1	-	0	0	0	0	0
CCOC(=O)c1ccccc1NC(=O)c1ccc2nccnc2c1	0	0	0	?	?	0
CC1(C)Cc2c(C#N)c(N3CCN(C(=O)c4ccccc4Cl)CC3)nc(-c3ccco3)c2CS1	0	0	0	1.7µM	?	?
C=C(C)C1CC=C(C)/C(=N\NC(=S)Nc2ccc(C)cc2)C1 (stereo not drawn)	53.6	?	23.4	10.4µM	14.7µM	0
O=C(CCCN1C(=O)CCC1=O)Nc1ccc2c(c1)OCCO2	92	0	22	0	0	0
CCOC(=O)Nc1ccc2c(c1)N(C(=O)CN)c1ccccc1CC2	0	0	0	?	11.7µM	0
Cc1ccc(S(=O)(=O)NC(C)c2ccccc2)cc1[N+](=O)[O-] (stereo not drawn)	0	0	0	11.7µM	0	0
COc1ccccc1C(=O)Nc1ccc(CN2CCCCC2)cc1	0	0	11	0	0	0
COC(=O)[C@H](Cc1c[nH]c2ccccc12)NC(=O)NCc1ccc(OC)cc1	0	0	0	0	0	0
O=C(/C=C/c1ccccc1)Nn1c(-c2cccs2)nc2ccccc2c1=O	0	0	0	0	0	0
CCOc1c(Cl)cc(C(=O)Nc2ccccc2-c2ccccc2)cc1Cl	0	0	0	0	0	0
COC(=O)Nc1ccc2c(c1)N(C(=O)CCN1CCOCC1)c1ccccc1S2	0	0	0	?	?	0
O=C(Oc1cccc2cccnc12)c1ccccc1	0	-	0	0	?	-
CCOC(=O)N1CCN(C(=O)c2ccc3c(c2)sc2nc(-c4ccccc4)cn23)CC1	43	0	53	0	0	0
Cc1ccc(CNC(=O)C2CCC(=O)N(CCc3ccccc3)C2)s1 (stereo not drawn)	0	0	54.4	?	?	0
Cc1cccc(C)c1OCC(=O)NCC1COc2ccccc2O1 (stereo not drawn)	-	0	-	0	0	0
CC(=O)N1CC2(CC(c3ccccc3F)=NO2)CN1c1ccc(Cl)cc1 (stereo not drawn)	-	-	-	-	-	0
COc1ccccc1NC(=O)COc1ccc(C(=O)NC2CCCc3ccccc32)cc1OC (stereo not drawn)	0	0	0	?	?	0
CC(C)(CNC(=O)c1cccs1)CNC(=O)c1cccs1	0	0	0	?	0	0
O=C1c2ccsc2SCCN1Cc1cccc(F)c1	0	0	0	0	-	0
Oc1cc2c(cc1CN1CCc3ccccc3C1)OCO2	0	0	0	?	0	0
COc1ccc(Cl)cc1NC(=S)N(Cc1cccnc1)Cc1ccco1	0	0	0	0	10µM	0
O=C(NCC(c1cccs1)N1CCOCC1)C1CCN(S(=O)(=O)c2cc(Cl)ccc2Cl)CC1 (stereo not drawn)	-	-	-	-	-	0[11.6 µM]
O=C(O)Cn1ccc2ccccc21	0	0	0	0	0	0
CC(=NNC(=O)c1cc(C)oc1C)c1ccc(Br)s1	-	0	-	-	-	0[11.6 µM]
SMILES	Shiga inhibitor	SARS PLpro yeast	Cycloheximide cs	Pf growth 96h	Pf growth 48h	AMA1-RON2 inh
O=C(Nc1ccc(Cl)c(Cl)c1)c1ccco1	50	0	48	0	0	0
O=C(Nc1ccc(F)c(Cl)c1)N1CCCC1	0	0	0	0	0	0
CN(c1ccccc1)S(=O)(=O)c1cccc(NC(=O)CCNC(=O)c2ccc(Cl)cc2)c1	-	0	-	?	?	0
COc1cc(OC)c2c(-c3ccccc3)cc(=O)oc2c1C(CCN1CCCCC1)c1ccc(N(C)C)cc1 (stereo not drawn)	0	0	0	?	10µM	25µM
CCOc1nc(-c2ccccc2)ccc1-c1noc(-c2cccs2)n1	0	0	0	?	?	0
CCN1CCN(c2cc3c(cc2F)c(=O)c(C(=O)O)cn3C2CC2)CC1	0	0	0	8.3µM	?	0
C[C@H](CO)N1C[C@H](C)[C@@H](CN(C)C(=O)NC2CCCC2)Oc2cc(Br)ccc2S1(=O)=O	-	-	-	-	-	0
CN(NC1CC(=O)N(c2ccccc2)C1=O)c1ccccc1 (stereo not drawn)	0	0	0	?	0	0
Cc1ccc2c(CNCc3ccco3)cc(=O)oc2c1	55	0	38	0	0	0
